From PubChem BioAssay (NCI)
About 83,000 compounds went through this panel and 20% of them were active in at least one assay; those are over-represented in the sample as a whole.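 Method: cells in 96-well plates; compound added at one concentration; 48 h incubation; percent growth measured; values under 10 scored active.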 Active and inactive are the calls of the source.

Each molecule was assayed on SNB-19 CNS (assay: NCI-60 one-dose screen, 48 h (100 = growth as untreated, 0 = no growth, -100 = all killed)). Conditions: 10 µM unless noted.
Protocol: Growth inhibition of the SNB-19 human tumor cell line is measured as a screen for anti-cancer activity. Cells are grown in 96 well plates and exposed to the test compound for 48 hours. Compounds are tested at a single concentration, which is 10^-5 M for most compounds. The reported endpoint is percent growth (GI% or GIPRCNT), where numbers from 0 - 100% represent growth inhibition, and numbers from -100% - 0 represent cell death. For example, a value of 40 represents 60% growth inhibition. A value of 0 means no net growth occurred over the course of the experiment. A value of -40 indicates 40% of cells at the beginning of the experiment died by the end of the experiment. A value of -100 means all cells are dead at the end of the experiment.
NCI-60 Human Tumor Cell Lines Screen was performed using the standard one-dose NCI protocol, which is described in more detail at https://dtp.cancer.gov/discovery_development/nci-60/default.htm.
Compounds with GIPRCNT values below 10 were considered active. Activity score was based on GIPRCNT using the following formula: […]
Score is 0 for GIPRCNT values of 100 or above, 50 for GIPRCNT values of 0, and 100 for GIPRCNT values of -100.
For `C#CC[C@@H]1C[C@]2(C)[C@H]3CC[C@@H]4[C@H]5C(C(=C)C)CC[C@]5(C(=O)NCCCCN)CC[C@@]4(C)[C@]3(C)CC[C@H]2C(C)(C)[C@H]1OC(C)=O` (stereo not given in full), the growth was -56.7% (active).
With `COc1ccc(-c2n[nH]nc2-c2cc(OC)c3c(c2)OCO3)cc1` the growth was 48.7% (inactive).
`CSC(=S)N/N=C(\C)c1ccccn1` was tested, and the growth was 24.6% (inactive).
With `CN1CCN(Cc2ccc(NC(=O)c3ccc(C#N)c(C#Cc4cnc(N)c5ncccc45)c3)cc2C(F)(F)F)CC1` the growth was 115% (inactive).
In the case of `CCCCCCCCNC(C)C(O)c1ccc(SC(C)C)cc1` (stereo not given), the growth is reported as 75.9% (inactive).
With `COc1ccc(Sc2[nH]c(C=O)c3ccccc23)cc1` the growth was 77.6% (inactive).
For `CCCCNCC(O)c1cc(-c2ccc(C(F)(F)F)cc2)nc(-c2ccc(C(F)(F)F)cc2)c1` (stereo not given), the growth was -77.1% (active).
`COc1ccc(/C=C(/C(=O)N2CCN(c3ccccc3)CC2)c2cc(OC)c(OC)c(OC)c2)cc1O` was tested, and the growth was 27.1% (inactive).
In the case of `NC(N)=N/N=C\c1cccc(OCc2ccccc2)c1`, the growth is reported as 83.2% (inactive).
In the case of `NS(=O)(=O)c1ccc(N2N=C(c3cccs3)CC2c2ccccc2O)cc1` (stereo not given), the growth is reported as 63.3% (inactive).
For `NNC(=O)Cc1ccccc1`, the growth was 93.1% (inactive).
In the case of `CCN(CC)CCCC(C)N/C(c1cccc(OC)c1)=c1\c(=O)[nH]n(-c2c3ccccc3nc3ccccc23)c(=O)\c1=C(/NC(C)CCCN(CC)CC)c1cccc(OC)c1` (stereo not given), the growth is reported as 13% (inactive).
With `C/C=C(\C)C(C(=O)NC1CCCCC1)N(C(=O)C1CCc2cc(F)ccc2O1)c1ccc([N+](=O)[O-])cc1` (stereo not given) the growth was 85.7% (inactive).
`Cc1ccc(N=CNN=C(N)N)cc1` was tested, and the growth was 105% (inactive).
`COc1ccc(Nc2ncnc3c2sc2nc(C)cc(C)c23)cc1` was tested, and the growth was 99.2% (inactive).
With `COc1ccc(/C(=C\c2ccc3c(c2)OCO3)C(=O)Nc2nc3ccccc3s2)cc1` the growth was 109% (inactive).
With `CN(C)c1ccc(/C=C(\C#N)c2nc3ccccc3n2C)cc1` the growth was 68.6% (inactive).
For `CCCc1n(Cc2ccc3ccccc3n2)cc[n+]1Cc1ccc2ccccc2c1`, the growth was 7.24% (active).
In the case of `COc1cc2c(cc1OCCCOc1cc3c(cc1OC)C(=O)N1CCC[C@H]1C=N3)C=CC(C)(C)O2`, the growth is reported as 85.9% (inactive).
In the case of `CC(=O)[C@H]1CC[C@H]2[C@@H]3CC[C@H]4CC=CC[C@]4(C)[C@H]3CC[C@]12C`, the growth is reported as 98.1% (inactive).
In the case of `O=C(Nc1ccc(Cl)c(C(F)(F)F)c1)c1ccc(Nc2ccc(Cl)nn2)cc1`, the growth is reported as 76.7% (inactive).
With `COc1ccc(CCN2COc3c([C@@H](C)CCC=C(C)C)ccc(C)c3C2)cc1OC` the growth was 83.3% (inactive).
In the case of `Nc1nc(N)c2cc(CNc3ccc(Cl)c(Cl)c3)ccc2n1`, the growth is reported as 31.5% (inactive).
`COc1cc(C)cc2oc3oc(=O)c(-c4csc(-c5cc6ccccc6oc5=O)n4)cc3c(=O)c12` was tested, and the growth was 99.3% (inactive).
For `N#CC1=C(N)Oc2nc[nH]c(=O)c2C1c1cccs1` (stereo not given), the growth was 104% (inactive).
With `Cc1n(Cc2ccc3ccccc3n2)cc[n+]1Cc1ccc2ccccc2c1` the growth was 7.14% (active).
For `CC(=O)N(C)c1ccc(Nc2cc(C)[nH]c3ccc4ncnc4c23)cc1`, the growth was 58.7% (inactive).
In the case of `CCCCN(CCCC)CCC(=O)c1ccc(OC)c2ccccc12`, the growth is reported as 87% (inactive).
In the case of `COc1ccc(C2C3CCc4ccccc4C3=NN2C(=O)c2cc(OC)c(OC)c(OC)c2)cc1O` (stereo not given), the growth is reported as 109% (inactive).
`CC(OC(=O)Nc1cccc(Cl)c1)C(=O)O` (stereo not given) was tested, and the growth was 96.6% (inactive).
`NC(=S)N/N=C(/c1cccs1)C1CC1` was tested, and the growth was 100% (inactive).
For `O=[N+]([O-])c1cccc([I+]c2ccccc2)c1`, the growth was 71.3% (inactive).
For `CC(C)=CCC[C@H](C)c1ccc(C)c2c1OCN(CCO)C2`, the growth was 57.9% (inactive).
`CCCCNCCC(O)c1cc2ccc(C(F)(F)F)cc2c2cc(C(F)(F)F)ccc12` (stereo not given) was tested, and the growth was -76.6% (active).
For `CCCOC(=O)C1c2cc3c(cc2CC(C)C1C(=O)OCCC)OCO3` (stereo not given), the growth was 98.9% (inactive).
For `SCc1ccc(CS)cc1`, the growth was 115% (inactive).
In the case of `COc1cc(/C=C/C(=O)c2ccc(NC(=O)CSc3nnc(-c4ccc(Cl)cc4)n3-c3ccccc3)cc2)cc(OC)c1OC`, the growth is reported as 76.4% (inactive).
`Nc1n[nH]c2ccc([C@@H]3Nc4c(F)cc5[nH]ncc5c4[C@H]4C5CCC(C5)[C@@H]34)cc12` (stereo not given in full) was tested, and the growth was 27.9% (inactive).
`COc1ccc(NC(=O)c2ccc(C(F)(F)F)nc2Nc2ccc(Cl)cc2C)cc1Cl` was tested, and the growth was 30% (inactive).
In the case of `Nc1ccc(C(OC(=O)c2cc3ccccc3c(Cc3c(O)c(C(=O)OC(c4ccc(N)cc4)(c4ccc(N)cc4)c4ccc(N)cc4)cc4ccccc34)c2O)(c2ccc(N)cc2)c2ccc(N)cc2)cc1`, the growth is reported as 19% (inactive).
